Each structure is given as a SMILES string. Records with an inconclusive call do not appear. Calls of active or inactive are those of the source. The calls were made as follows, unless noted: active = hit-call score of the fitted dose curve at least 0.9, where 1 is the maximum; inactive = score below 0.9.

Test [1] has as its target human Thyroid Receptor alpha (THRa1), THRA (gene 7067) (UniProt P10827). Briefly: ATG_THRa1_TRANS: Attagene TRANS-FACTORIAL HepG2 Assay for human Thyroid Receptor alpha (THRa1) (AID 2283014; active = hit-call score of the fitted dose curve at least 0.9, where 1 is the maximum). A digest of the protocol:
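Reporter transcript induction, read by capillary electrophoresis of 6-FAM-labelled RT-PCR products, reflects activity of a transfected THRa1-Gal4 fusion in HepG2 liver cells. Cells were dosed for 24 h; activity was fitted in the positive direction against DMSO.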

Read-out in test [2]: E-selectin (Homo sapiens) (UniProt P16581)
The test is described as follows: BSK_3C_Eselectin: BioMAP Diversity Plus: 3C Assay for Eselectin Biomarker Activity (AID 2283015).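 Also: cell surface E-selectin protein quantified by ELISA 24 h after dosing.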 The settings on record: primary human endothelial cells (HUVEC); actives raise or lower the signal. Summed up: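 ELISA read-out of E-selectin on endothelial monolayers after 24 h chemical treatment. Human umbilical vein primary cells served as the system, with DMSO defining baseline activity for bidirectional fitting.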

Read-out in test [3]: Interleukin-1 alpha (IL1a), IL1A (gene 3552)
Briefly: BSK_BE3C_IL1a: BioMAP Diversity Plus: BE3C Assay for Interleukin-1 alpha (IL1a) Biomarker Activity (AID 2283016). The settings on record: primary human bronchial epithelial cells; actives raise or lower the signal. Summed up:
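Cultures of primary human bronchial epithelial cells receive test chemical. After 24 h, IL-1a is quantified by ELISA, while parallel wells are fixed in TCA and SRB-stained for total protein. Changes in either direction are fitted relative to DMSO.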

Read-out in test [4]: Monocyte Chemoattractant Protein-1 (MCP1), CCL2 (gene 6347)
The test is described as follows: BSK_3C_MCP1: BioMAP Diversity Plus: 3C Assay for Monocyte Chemoattractant Protein-1 (MCP1) Biomarker Activity (AID 2283017). Conditions: primary human endothelial cells (HUVEC); actives raise or lower the signal. Summed up:
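ELISA read-out of MCP-1 from human umbilical vein endothelial cell cultures harvested 24 h post-dosing. Gain or loss of signal was fitted relative to DMSO.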

Read-out in test [5]: Monocyte Chemoattractant Protein-1 (MCP1), CCL2 (gene 6347)
Briefly: BSK_4H_MCP1: BioMAP Diversity Plus: 4H Assay for Monocyte Chemoattractant Protein-1 (MCP1) Biomarker Activity (AID 2283018). Conditions: primary human endothelial cells (HUVEC); actives raise or lower the signal. A digest of the protocol: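 Readout: MCP-1 ELISA on compound-treated HUVEC, sampled 24 h post-dosing. Baseline and negative control DMSO; bidirectional fit. Overt toxicity checked alongside by sulforhodamine B protein staining at time of biomarker measurement.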

Read-out in test [6]: Human Leukocyte Antigen - DR isotype (HLADR), HLA-DRA (gene 3122)
The test is described as follows: BSK_3C_HLADR: BioMAP Diversity Plus: 3C Assay for Human Leukocyte Antigen - DR isotype (HLADR) Biomarker Activity (AID 2283019).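 As to outcome: ELISA of cell-surface HLA-DR on HUVEC 24 h after dosing.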 The settings on record: primary human endothelial cells (HUVEC); actives raise or lower the signal. Summed up:
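ELISA readout of surface HLA-DR on human umbilical vein endothelium, taken 24 h after chemical treatment. Gain- and loss-of-signal were both fitted relative to DMSO.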

Read-out in test [7]: Interleukin-8 (IL8), CXCL8 (gene 3576)
Briefly: BSK_3C_IL8: BioMAP Diversity Plus: 3C Assay for Interleukin-8 (IL8) Biomarker Activity (AID 2283020). The settings on record: primary human endothelial cells (HUVEC); actives raise or lower the signal. Summed up: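 Human vascular endothelial cells (umbilical vein) in the 3C system; IL-8 level detected by ELISA at 24 h post-dose, with DMSO as baseline.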

Read-out in test [8]: Monokine induced gamma interferon (MIG), CXCL9 (gene 4283)
Briefly: BSK_3C_MIG: BioMAP Diversity Plus: 3C Assay for Monokine induced gamma interferon (MIG) Biomarker Activity (AID 2283021). The settings on record: primary human endothelial cells (HUVEC); actives raise or lower the signal. A digest of the protocol: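 After 24 h of treatment, human umbilical vein endothelial cultures (3C system) had their MIG biomarker level determined by ELISA, with DMSO serving as negative control.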

The nature of test [9]: BSK_3C_SRB: Viability Assessment in the BioMAP Diversity Plus: 3C Assay (AID 2283023).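 Also: fitted both ways against DMSO so a hit may be signal rise or drop.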 Conditions: primary human endothelial cells (HUVEC). A digest of the protocol:
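Absorbance at 560 nm of sulforhodamine B-stained (0.1%) total protein served as a cytotoxicity readout in human umbilical vein endothelial cells, 24 h after chemical treatment. Signal was fitted bidirectionally relative to DMSO.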

Read-out in test [10]: Matrix Metallopeptidase 1 (MMP1), MMP1 (gene 4312)
The test is described as follows: BSK_BE3C_MMP1: BioMAP Diversity Plus: BE3C Assay for Matrix Metallopeptidase 1 (MMP1) Biomarker Activity (AID 2283024). The settings on record: primary human bronchial epithelial cells; actives raise or lower the signal. A digest of the protocol:
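Dose cells, wait 24 h, run MMP1 ELISA; cells are human bronchial epithelial primaries. Both increases and decreases relative to DMSO counted.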

Read-out in test [11]: Pselectin, SELP (gene 6403)
Briefly: BSK_4H_Pselectin: BioMAP Diversity Plus: 4H Assay for Pselectin Biomarker Activity (AID 2283026). Conditions: primary human endothelial cells (HUVEC); actives raise or lower the signal. A digest of the protocol: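 Human vascular endothelium from umbilical vein; P-selectin measured by ELISA at 24 h post-dose, with cytotoxicity checked by sulforhodamine B total-protein staining in parallel cultures (0.1% SRB after 10% TCA fixation, read at 560 nm).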

A short description of test [12]: BSK_4H_SRB: Viability Assessment in the BioMAP Diversity Plus: 4H Assay (AID 2283027).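 Also: cells exposed to compound for 24 h before staining.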 Conditions: primary human endothelial cells (HUVEC). A digest of the protocol: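 Human umbilical vein endothelial cells were dosed with chemical and, after 24 h, fixed with 10% TCA, stained with 0.1% sulforhodamine B, and read at 560 nm to give total protein as a cytotoxicity measure. Bidirectional fitting relative to DMSO control.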

The nature of test [13]: BSK_BE3C_SRB: Viability Assessment in the BioMAP Diversity Plus: BE3C Assay (AID 2283028). Conditions: primary human bronchial epithelial cells. Summed up: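 Cells (human bronchial epithelial, primary) are treated with chemicals, and after 24 h the parallel cultures are fixed in 10% TCA. These are then stained with 0.1% SRB and read at 560 nm. Gain or loss of signal is fitted relative to DMSO.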

Read-out in test [14]: Thrombomodulin, THBD (gene 7056)
The test is described as follows: BSK_3C_Thrombomodulin: BioMAP Diversity Plus: 3C Assay for Thrombomodulin Biomarker Activity (AID 2283029). Conditions: primary human endothelial cells (HUVEC); actives raise or lower the signal. Summed up: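 Thrombomodulin ELISA, human primary HUVEC, 24 h post-dose; data fitted in both directions relative to DMSO.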

Read-out in test [15]: Urokinase-type plasminogen activator receptor (uPAR), PLAUR (gene 5329)
The test is described as follows: BSK_4H_uPAR: BioMAP Diversity Plus: 4H Assay for Urokinase-type plasminogen activator receptor (uPAR) Biomarker Activity (AID 2283030). Conditions: primary human endothelial cells (HUVEC); actives raise or lower the signal. A digest of the protocol: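 Cell-surface uPAR ELISA signal, measured 24 h after dosing human umbilical vein endothelial cells, was analyzed with bidirectional fitting relative to DMSO. Parallel SRB staining of total protein tracked overt cytotoxicity.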

For test [16], the target named is human Retinoid X Receptor beta (RXRb), RXRB (gene 6257) (UniProt P28702). The test is described as follows: ATG_RXRb_TRANS: Attagene TRANS-FACTORIAL HepG2 Assay for human Retinoid X Receptor beta (RXRb) (AID 2283013; active = hit-call score of the fitted dose curve at least 0.9, where 1 is the maximum). Summed up:
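Multiplexed TRANS reporter assay in HepG2; 24 h dosing; reporter mRNA by RT-PCR/CE fluorescence; gain-of-signal relative to DMSO.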

In test [17] the target is human Vitamin D Receptor (VDR), VDR (gene 7421) (UniProt P11473). The test is described as follows: ATG_VDR_TRANS: Attagene TRANS-FACTORIAL HepG2 Assay for human Vitamin D Receptor (VDR) (AID 2283022; active = hit-call score of the fitted dose curve at least 0.9, where 1 is the maximum). A digest of the protocol:
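Steps: transfect HepG2 with GAL4-UAS-driven reporter constructs; dose compounds 24 h; isolate RNA, reverse-transcribe, PCR-amplify with 6-FAM-labelled primer extension and HpaI digestion; quantify fragments by capillary electrophoresis relative to DMSO.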

Test [18] can be described thus: BSK_3C_Vis: BioMAP Diversity Plus: 3C Assay for Morphology Visualization (AID 2283025).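 Also: fitted both ways so gain or loss versus DMSO counts.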 Conditions: primary human endothelial cells (HUVEC). Summed up: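 Endothelial cells from human umbilical vein were treated with test chemicals for 24 h and inspected by light microscopy for changes in cell conformation.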

human Thyroid Receptor alpha (THRa1), THRA (gene 7067), sequence (P10827 whole entry, looked up, the tested form may be a part): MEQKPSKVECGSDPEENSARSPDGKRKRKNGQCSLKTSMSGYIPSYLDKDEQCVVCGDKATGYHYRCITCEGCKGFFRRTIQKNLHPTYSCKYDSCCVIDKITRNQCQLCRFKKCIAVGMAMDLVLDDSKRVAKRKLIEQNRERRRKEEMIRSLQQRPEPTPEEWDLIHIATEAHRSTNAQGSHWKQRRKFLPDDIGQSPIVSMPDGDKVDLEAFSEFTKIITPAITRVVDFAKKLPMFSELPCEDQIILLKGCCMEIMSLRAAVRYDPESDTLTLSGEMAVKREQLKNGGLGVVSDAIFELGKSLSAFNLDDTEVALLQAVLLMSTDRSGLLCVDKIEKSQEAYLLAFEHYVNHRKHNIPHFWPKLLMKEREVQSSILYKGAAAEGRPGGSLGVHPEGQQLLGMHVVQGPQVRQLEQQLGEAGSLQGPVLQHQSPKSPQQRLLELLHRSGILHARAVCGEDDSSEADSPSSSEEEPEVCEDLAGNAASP
E-selectin (Homo sapiens), sequence (P16581 whole entry, looked up): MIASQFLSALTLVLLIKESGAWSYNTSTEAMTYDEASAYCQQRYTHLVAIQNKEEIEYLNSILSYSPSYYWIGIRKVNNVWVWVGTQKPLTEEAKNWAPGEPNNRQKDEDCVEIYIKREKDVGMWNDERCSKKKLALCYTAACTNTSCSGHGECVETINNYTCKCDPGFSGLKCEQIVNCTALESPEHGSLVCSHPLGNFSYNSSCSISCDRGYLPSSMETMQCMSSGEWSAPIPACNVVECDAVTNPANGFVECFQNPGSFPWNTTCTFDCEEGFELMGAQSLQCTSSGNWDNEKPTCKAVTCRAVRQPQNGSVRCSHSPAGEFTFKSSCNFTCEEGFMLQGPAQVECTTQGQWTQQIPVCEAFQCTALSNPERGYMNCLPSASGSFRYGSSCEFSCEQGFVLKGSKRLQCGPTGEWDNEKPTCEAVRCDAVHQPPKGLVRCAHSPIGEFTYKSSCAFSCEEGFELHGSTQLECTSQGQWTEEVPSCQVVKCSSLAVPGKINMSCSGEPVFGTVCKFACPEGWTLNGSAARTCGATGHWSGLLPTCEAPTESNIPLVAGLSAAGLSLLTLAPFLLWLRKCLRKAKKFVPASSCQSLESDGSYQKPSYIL
human Retinoid X Receptor beta (RXRb), RXRB (gene 6257), sequence (P28702 whole entry, looked up): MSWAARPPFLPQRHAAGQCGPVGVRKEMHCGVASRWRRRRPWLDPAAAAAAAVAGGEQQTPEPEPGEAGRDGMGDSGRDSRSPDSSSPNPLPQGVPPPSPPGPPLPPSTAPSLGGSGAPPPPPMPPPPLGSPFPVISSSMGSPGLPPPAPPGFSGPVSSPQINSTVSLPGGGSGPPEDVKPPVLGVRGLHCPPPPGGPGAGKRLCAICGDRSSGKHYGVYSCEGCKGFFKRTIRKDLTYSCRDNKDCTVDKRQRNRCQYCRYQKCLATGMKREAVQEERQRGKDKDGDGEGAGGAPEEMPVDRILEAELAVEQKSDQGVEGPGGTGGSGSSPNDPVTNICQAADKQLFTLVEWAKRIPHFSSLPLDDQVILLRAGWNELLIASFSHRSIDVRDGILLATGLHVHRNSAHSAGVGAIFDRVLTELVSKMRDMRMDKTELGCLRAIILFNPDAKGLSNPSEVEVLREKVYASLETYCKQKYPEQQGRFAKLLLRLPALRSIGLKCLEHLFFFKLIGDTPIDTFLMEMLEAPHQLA
human Vitamin D Receptor (VDR), VDR (gene 7421), sequence (P11473 whole entry, looked up, the tested form may be a part): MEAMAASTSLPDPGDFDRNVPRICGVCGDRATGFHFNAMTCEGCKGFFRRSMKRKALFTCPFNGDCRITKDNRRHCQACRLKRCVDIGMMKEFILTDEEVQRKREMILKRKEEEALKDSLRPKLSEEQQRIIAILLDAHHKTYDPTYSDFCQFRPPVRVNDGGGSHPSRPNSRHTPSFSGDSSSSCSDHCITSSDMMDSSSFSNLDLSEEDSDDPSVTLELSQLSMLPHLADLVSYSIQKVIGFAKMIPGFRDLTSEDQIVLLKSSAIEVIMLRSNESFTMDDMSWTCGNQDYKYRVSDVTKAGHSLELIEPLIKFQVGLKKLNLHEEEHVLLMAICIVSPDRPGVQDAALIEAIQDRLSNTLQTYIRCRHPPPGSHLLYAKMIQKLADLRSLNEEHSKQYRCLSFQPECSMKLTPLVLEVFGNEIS

Turning to `CCOS(=O)(=O)OCC`, the compound was classed as inactive in test [1], in [2], in test [3], in test [4], in [5] and in test [6]. Further, the outcome in test [7], in [8], in test [9], in test [10], in test [11] and in [12] was inactive. Besides, the outcome in [13] and in [14] was inactive.
With `COCCOCCO`, the outcome in [2], in test [3], in test [4], in [5], in test [6] and in test [7] was inactive. For the same compound, the outcome in test [8], in test [9], in test [10], in test [11], in test [12] and in test [13] was inactive. The result in test [14] and in test [15] was inactive.
`CC(O)C(F)(F)C(F)(F)F` (centres undefined): the compound was called inactive in test [16], in test [2], in test [3], in [4], in test [5] and in [6]. Further, the outcome in [7], in test [8], in test [17], in test [9], in [10] and in test [11] was inactive. For the same compound, the result in [12], in test [13], in test [14] and in test [15] was inactive.
Turning to `O=[N+]([O-])c1ccccc1`, the AC50 in [16] was 10.7 µM (active). Also, the result in test [3], in test [4], in test [5], in test [6], in test [7] and in test [8] was inactive. For the same compound, the outcome in test [9], in [10], in [11], in test [12], in test [13] and in [14] was inactive.
Take `Nc1ccc([N+](=O)[O-])cc1Cl`: the compound was classed as inactive in test [16], in test [2], in test [3], in test [4], in test [5] and in [6]. Moreover, the result in test [7], in test [8], in test [17], in test [9], in test [10] and in [18] was inactive. Besides, the result in [11], in [12], in [13], in test [14] and in test [15] was inactive.
Turning to `Cc1ccc([N+](=O)[O-])cc1C`, the result in [16], in test [2], in test [3], in test [4], in [5] and in test [6] was inactive. Moreover, the result in test [7], in test [8], in test [17], in [9], in [10] and in test [11] was inactive. In addition, the outcome in test [12], in test [13] and in test [14] was inactive.
On to `CC(Cl)CN(C)C` (centres undefined), for which the outcome in [2], in test [3], in [4], in [5], in [7] and in test [8] was inactive. Further, the result in [17], in [9], in test [10], in test [18], in test [11] and in test [12] was inactive. Besides, the result in test [13], in [14] and in test [15] was inactive. Moreover, the AC50 in test [6] was 7.97 µM (active).
In the case of `CO/N=C(/C(=O)OC)c1ccccc1COc1ccccc1C`, the call in test [16], in test [1] and in [17] was inactive.
For the compound `CC(C)CBr`, the outcome in test [1] was inactive.

Broadly, the AC50 is the concentration at which the activity in the assay is half-maximal.

The record behind these values is PubChem BioAssay (EPA / NIEHS).
